A number with no mark means an inactive call. Records with an inconclusive call do not appear. Activity calls are given as the source filed them. Unless noted, calls come from the whole dose curve; as a rule, active = well fitted curve in either direction with a large enough effect (not every such curve was filed as active); inconclusive = small, poorly fitted or top-dose-only effect, or another doubt; inactive = flat fitted curve, though single readings scatter. Bounds are passed on as bounds.

The nature of experiment [1]: AP1 Signaling Pathway (AID 357).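 Note: ME-180 reporter cells stimulated with EGF at its EC50 level; % is set by controls: 0 for no effect and ±100 for the full control effect.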 Conditions: ME-180 AP-1-bla reporter, EGF-induced, beta-lactamase ratio, 5 h; at 17.2 µM (top of the series) unless noted. The gist of the method: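 In this screen, ME-180 cells in Opti-MEM with 0.5% dialyzed FBS received EC50 EGF and compound titrations for 5 h. AP-1 reporter beta-lactamase was detected via CCF4 ratio, giving AC50 for positive and negative modulators.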

The target of experiment [2] is Cytochrome P450 1A2 (Homo sapiens) (UniProt P05177). Description: p450-cyp1a2 (AID 410; calls by dose curve; note: potency is the fitted concentration of half-maximal effect;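 for activity change, negative = inhibition: -100% = full effect of reference inhibitor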). The gist of the method:
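20nM CYP1A2, 100uM Luciferin-ME (=Km), 100mM KPO4; cpd 10 min RT; +NADPH regen, 60 min RT; stop/detect 20 min; luminescence. Normalized to furafylline 57 uM = full inhibition.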

Experiment [3] can be described thus: Stat Signaling Pathway (AID 446).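 Note: ME-180 cervical cancer cells given 40 pM IL-6 alongside compound; SIE-controlled beta-lactamase reporter measured as 460/530 nm FRET emission ratio; % is set by controls: 0 for no effect and ±100 for the full control effect.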 Conditions: ME-180 SIE beta-lactamase reporter, IL-6 stimulated, 5 h; at 17.2 µM (top of the series) unless noted. The gist of the method:
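FRET read-out (405 nm excitation, 460/530 nm emission) of a beta-lactamase reporter under a STAT-inducible element in ME-180 cervical carcinoma cells. Cells with compound receive 40 pM IL-6 for 5 h. Values are normalised to AC90 stimulation and AC90 JAK-inhibitor controls.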

Experiment [4] concerns the target Glucocorticoid receptor (Homo sapiens) (UniProt P04150). Kind of experiment: GR-GFP Redistribution (AID 450;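 active = compounds whose dose series gives a full or clear partial fitted curve of increased nuclear translocation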; note: potency is the fitted concentration of half-maximal effect).
Experiment [5] shares this target. Kind of experiment: GR-EFC Redistribution (AID 451; calls by dose curve; note: potency is the fitted concentration of half-maximal effect). Conditions: CHO-K1 GR-EFC translocation, beta-gal luminescence, 2 h. The gist of the method:
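Translocation of GR-ED fusion to nuclear EA restores b-gal, read by luminescence after 1 h room-temperature detection. Engineered CHO-K1 biosensor cells, 1,000/well, exposed 2 h at 37 C to titrations up to 46 uM final.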

Experiment [6] deals with Mitogen-activated protein kinase 10 (Mus musculus) (UniProt Q61831). Kind of experiment: JNK3 AlphaScreen Assay (AID 530).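 Note: kinase came from lysate of stimulated human HepG2 cells; signal reports phosphorylation of biotinylated GST-cJun 1-79 at Ser73 with 10 µM ATP; % is set by controls: 0 for no effect and ±100 for the full control effect.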 The gist of the method: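 Kinase buffer: 20 mM Tris-HCl pH 7.6, 10 mM MgCl2, 1 mM DTT, 0.1 mM Na3VO4, 0.01% Tween-20; ATP 10 uM. Substrate biotin-GST-cJun(1-79), enzyme from activated HepG2 lysates. Detection by Ser73 phospho-antibody AlphaScreen.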

Experiment [7] has as its target 3',5'-cyclic-AMP phosphodiesterase 4B (Homo sapiens) (UniProt Q07343). Description: qHTS Assay for Inhibitors of PDE-IV (AID 607; active = well fitted activation curve with a large enough effect in the main read-out, with a control signal flat, not every such curve was filed as active; note: % of control where 0% means no effect). The gist of the method:
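Cell-based read-out of cAMP via a modified cyclic nucleotide-gated channel and membrane potential dye (535/590 nm) in HEK293 cells expressing PDE4 endogenously. Compounds tested up to 22.9 uM final; 100 uM RO 20-1724 reference.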

For experiment [8], the target named is Guanine nucleotide-binding protein G(i) subunit alpha-1 (Homo sapiens) (UniProt P63096). Kind of experiment: qHTS Assay for Inhibitors of RGS12 GoLoco Motif Activity (Green Fluorophore) (AID 879; active = well fitted curve in the direction sought with a large enough effect; an effect the other way counts as inactive or inconclusive;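 note: 0% = labeled peptide with Gαi1 and full inhibition = labeled peptide alone without protein; negative values mean loss of peptide binding seen as reduced polarization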). The gist of the method: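 A drop in FITC polarization marked displacement of the FITC-tagged RGS12 GoLoco peptide (10 nM) from Gαi1 (50 nM). Compounds were incubated 10 min at room temperature in Tris pH 7.5 buffer containing 150 mM NaCl, 0.1 mM GDP and 0.05% NP40; unlabeled peptide titration served as control.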
Sequence of Guanine nucleotide-binding protein G(i) subunit alpha-1 (Homo sapiens) (P63096 whole entry, looked up): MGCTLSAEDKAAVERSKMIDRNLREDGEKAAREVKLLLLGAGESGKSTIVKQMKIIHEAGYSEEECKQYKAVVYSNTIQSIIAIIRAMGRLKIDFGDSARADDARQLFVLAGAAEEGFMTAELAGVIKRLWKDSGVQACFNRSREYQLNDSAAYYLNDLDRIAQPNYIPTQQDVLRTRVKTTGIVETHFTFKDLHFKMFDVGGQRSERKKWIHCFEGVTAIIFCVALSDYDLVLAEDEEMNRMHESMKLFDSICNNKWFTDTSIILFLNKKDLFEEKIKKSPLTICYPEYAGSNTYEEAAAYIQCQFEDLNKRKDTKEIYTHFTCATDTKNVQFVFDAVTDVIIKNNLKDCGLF

A short description of experiment [9]: qHTS Assay for Identification of Small Molecule Agonists for Thrombopoietin (TPO) Signaling Pathway (AID 917; active = well fitted curve in the direction sought with a large enough effect; an effect the other way counts as inactive or inconclusive; note: % is set by controls: 0 for no effect and ±100 for the full control effect). The gist of the method: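 Stimulation at the TPO EC50 (26 pM final) was used to detect activators. Ba/F3 mouse cells bearing human TPO receptor and a luciferase reporter under the Glycoprotein IIb promoter were exposed to compounds for 24 hrs at 37 C.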

Experiment [10] addresses Pyruvate kinase (Leishmania mexicana) (UniProt Q27686). Kind of experiment: qHTS Validation Assay for Inhibitors of Leishmania Mexicana Pyruvate Kinase (AID 945; active = well fitted curve in the direction sought with a large enough effect; an effect the other way counts as inactive or inconclusive;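 note: 0% = DMSO only neutral control wells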). The gist of the method: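 Read-out: luminescence from PKLight stop/detection reagent, data normalized to DMSO. Reaction: 0.2 nM E451W LmPYK, 0.5 mM PEP, 0.1 mM ADP, pH 7.2, 1 h room temperature.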
The target of experiment [11] is Pyruvate kinase PKM (Homo sapiens) (UniProt P14618). Description: qHTS Assay for Activators of Human Muscle Pyruvate Kinase (AID 954; active = well fitted curve in the direction sought with a large enough effect, not every such curve was filed as active;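 note: 0% = uninhibited enzyme and -100% = no enzyme or full thiadiazolimine inhibition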). The gist of the method: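 ATP production by PKM2 detected via luciferase luminescence after 1 h room-temperature reaction (0.1 nM enzyme, PEP at Km 0.5 mM, ADP 0.1 mM, pH 7.2 imidazole buffer). Inhibition scaled to no-enzyme control; activation referenced to 0.3 nM enzyme wells.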
Sequence of Pyruvate kinase PKM (Homo sapiens) (P14618 whole entry, looked up): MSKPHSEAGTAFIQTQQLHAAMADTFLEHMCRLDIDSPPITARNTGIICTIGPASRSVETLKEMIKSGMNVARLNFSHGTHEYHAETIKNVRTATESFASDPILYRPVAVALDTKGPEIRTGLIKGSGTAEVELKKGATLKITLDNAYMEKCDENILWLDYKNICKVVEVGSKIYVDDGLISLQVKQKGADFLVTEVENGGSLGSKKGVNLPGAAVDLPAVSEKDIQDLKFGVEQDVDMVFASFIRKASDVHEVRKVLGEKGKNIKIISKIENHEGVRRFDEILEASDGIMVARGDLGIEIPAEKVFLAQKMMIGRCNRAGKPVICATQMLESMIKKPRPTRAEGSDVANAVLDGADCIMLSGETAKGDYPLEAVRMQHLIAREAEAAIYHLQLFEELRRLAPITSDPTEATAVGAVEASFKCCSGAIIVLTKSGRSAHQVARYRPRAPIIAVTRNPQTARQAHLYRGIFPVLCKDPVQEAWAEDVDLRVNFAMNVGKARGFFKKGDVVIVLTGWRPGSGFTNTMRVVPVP

For experiment [12], the target named is Alpha-galactosidase A (Homo sapiens) (UniProt P06280). Description: Counterscreen for Glucocerebrosidase Inhibitors: qHTS Assay for Human alpha-Galactosidase at pH 4.5 (AID 992; active = well fitted curve in the direction sought with a large enough effect; an effect the other way counts as inactive or inconclusive; note: 0% is about no effect). The gist of the method:
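Fluorogenic 1536-well qHTS at pH 4.5 (citrate, Tween-20): 2 nM enzyme, 80 uM 4-MU-alpha-galactoside, 20 min room temperature, NaOH/glycine stop. Titration 0.7 nM to 77 uM, data normalized to no-enzyme and full-activity controls, Hill-fitted AC50.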

Experiment [13] deals with alpha-glucosidase (Oryza sativa, rice) (UniProt Q653V4). Kind of experiment: Counterscreen for Glucocerebrosidase Inhibitors: qHTS Assay for Rice alpha-Glucosidase at pH 5.0 (AID 997; active = well fitted curve in the direction sought with a large enough effect; an effect the other way counts as inactive or inconclusive;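 note: 0% = full activity with enzyme and -100% = basal without enzyme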). The gist of the method:
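Endpoint fluorogenic assay at pH 5.0: compounds (0.7 nM to 77 uM) titrated against 4 nM rice enzyme and 400 uM 4-MU-alpha-glucoside for 20 min at room temperature; NaOH/glycine stop, read ex 365/em 440 nm, Hill-fitted AC50.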

The nature of experiment [14]: qHTS Assay for Identification of Small Molecule Agonists for Hypoxia Response Element Signaling Pathway (AID 914; active = well fitted activation curve with a large enough effect in the signal ratio, with a control signal flat, not every such curve was filed as active; the % refers to the signal ratio; note: % of control where 0% means no effect). Conditions: ME-180 (cervical carcinoma) HRE-bla reporter, beta-lactamase ratio, CoCl2, 17 h; activation: active compounds read high. The gist of the method:
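qHTS titration; ME-180 HRE-bla cells; EC50 CoCl2 co-treatment, 17 h at 37 degrees Celsius; CCF4 dye, ex 405nm, em 460nm and 530nm; %Activity from ratio; AC50.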

A short description of experiment [15]: NFAT Signaling Pathway (AID 444). Conditions: Jurkat NFAT-bla M1, carbachol, beta-lactamase ratio, 5 h; at 17.2 µM (top of the series) unless noted. The gist of the method:
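Read-out: CCF4 FRET ratio (460 nm/530 nm) after 1 h RT dye loading, used for %activity and AC50 from titration series. Cells: Jurkat NFAT-β-lactamase/M1 line, treated with compound plus 1 uM carbachol for 5 h, 37 °C.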

Experiment [16] addresses Cytochrome P450 3A4 (Homo sapiens) (UniProt P08684). Kind of experiment: qHTS Assay for Activators of Cytochrome P450 3A4 (AID 885; active = well fitted curve in the direction sought with a large enough effect; an effect the other way counts as inactive or inconclusive; note: nearly all actives have a fitted effect of over 65% in size). The gist of the method:
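Luminescent readout of luciferin formed from 25 uM Luciferin-PPXE (KM level) by 20 nM CYP3A4 in 200 mM KPO4, with 60 min NADPH-driven reaction at room temperature after 10 min compound exposure. Ketoconazole (57 uM) defined 100% inhibition.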

Experiment [17] deals with Muscarinic acetylcholine receptor M1 (Rattus norvegicus) (UniProt P08482). Kind of experiment: qHTS Assay for Antagonists of Acetylcholine Muscarinic M1 Receptor: Kinetic Measurement of Intracellular Calcium Response (AID 943; active = well fitted curve in the direction sought with a large enough effect; an effect the other way counts as inactive or inconclusive; note: potency is the fitted concentration of half-maximal effect; nearly all actives have a fitted effect of over 75% in size). The gist of the method: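 Read-out: peak over basal Fluo-4 fluorescence, kinetic at 1 Hz for 4 min after EC80 carbachol (100 nM final). Rat M1-CHO cells, dye loaded 1 h at 37C, compound added 10 min before agonist.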
Sequence of Muscarinic acetylcholine receptor M1 (Rattus norvegicus) (P08482 whole entry, looked up): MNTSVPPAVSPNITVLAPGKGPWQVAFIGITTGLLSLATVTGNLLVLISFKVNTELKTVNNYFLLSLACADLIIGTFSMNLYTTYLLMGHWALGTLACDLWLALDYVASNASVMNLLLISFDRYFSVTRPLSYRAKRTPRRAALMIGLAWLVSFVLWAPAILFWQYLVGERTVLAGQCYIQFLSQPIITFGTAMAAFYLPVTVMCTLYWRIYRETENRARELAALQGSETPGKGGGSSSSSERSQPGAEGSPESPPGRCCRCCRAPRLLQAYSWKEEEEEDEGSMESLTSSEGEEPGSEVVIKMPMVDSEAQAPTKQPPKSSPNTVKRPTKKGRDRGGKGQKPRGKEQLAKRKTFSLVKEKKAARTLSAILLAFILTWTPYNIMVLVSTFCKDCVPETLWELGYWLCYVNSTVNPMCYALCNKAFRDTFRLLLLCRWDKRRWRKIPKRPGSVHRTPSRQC

Experiment [18] shares this target. Description: qHTS Assay for Antagonists of Acetylcholine Muscarinic M1 Receptor: Measurement of IP-One Response (AID 944; active = well fitted curve in the direction sought with a large enough effect; an effect the other way counts as inactive or inconclusive; note: potency is the fitted concentration of half-maximal effect; nearly all actives have a fitted effect of over 75% in size). The gist of the method:
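Read-out: HTRF competition between d2-IP1 and Eu-cryptate anti-IP1 antibody, emission 620 and 665 nm. Stimulus was carbachol, EC80 (200 nM), for 30 min in M1-CHO cells (rat receptor), after 10 min compound pre-treatment.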

Experiment [19] addresses Cytochrome P450 3A4 (Homo sapiens) (UniProt P08684). Description: qHTS Assay for Inhibitors and Substrates of Cytochrome P450 3A4 (AID 884; active = well fitted curve in the direction sought with a large enough effect; an effect the other way counts as inactive or inconclusive; note: % is set by controls: 0 for no effect and ±100 for the full control effect; nearly all actives have a fitted effect of over 50% in size). The gist of the method: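 Luminescent readout of luciferin produced by CYP3A4 (20 nM) dealkylation of Luciferin-PPXE, 25 uM (its KM). NADPH-driven reaction ran 60 min at RT after 10 min compound preincubation; data scaled to 57 uM ketoconazole as 100% inhibition.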

Sequence of Cytochrome P450 1A2 (Homo sapiens) (P05177 whole entry, looked up): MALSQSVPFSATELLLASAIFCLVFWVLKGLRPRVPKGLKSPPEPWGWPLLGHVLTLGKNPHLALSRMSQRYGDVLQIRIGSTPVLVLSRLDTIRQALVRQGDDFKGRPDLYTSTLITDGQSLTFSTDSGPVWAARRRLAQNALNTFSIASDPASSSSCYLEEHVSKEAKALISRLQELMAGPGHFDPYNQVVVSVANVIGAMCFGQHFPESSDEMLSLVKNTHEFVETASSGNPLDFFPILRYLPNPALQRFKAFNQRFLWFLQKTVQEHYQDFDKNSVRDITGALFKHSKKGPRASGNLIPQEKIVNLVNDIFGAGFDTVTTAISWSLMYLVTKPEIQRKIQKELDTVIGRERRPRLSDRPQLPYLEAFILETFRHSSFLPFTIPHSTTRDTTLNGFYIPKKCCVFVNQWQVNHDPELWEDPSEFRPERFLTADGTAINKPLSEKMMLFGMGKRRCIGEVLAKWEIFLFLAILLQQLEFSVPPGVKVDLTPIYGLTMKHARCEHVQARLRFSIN
Sequence of Glucocorticoid receptor (Homo sapiens) (P04150 whole entry, looked up): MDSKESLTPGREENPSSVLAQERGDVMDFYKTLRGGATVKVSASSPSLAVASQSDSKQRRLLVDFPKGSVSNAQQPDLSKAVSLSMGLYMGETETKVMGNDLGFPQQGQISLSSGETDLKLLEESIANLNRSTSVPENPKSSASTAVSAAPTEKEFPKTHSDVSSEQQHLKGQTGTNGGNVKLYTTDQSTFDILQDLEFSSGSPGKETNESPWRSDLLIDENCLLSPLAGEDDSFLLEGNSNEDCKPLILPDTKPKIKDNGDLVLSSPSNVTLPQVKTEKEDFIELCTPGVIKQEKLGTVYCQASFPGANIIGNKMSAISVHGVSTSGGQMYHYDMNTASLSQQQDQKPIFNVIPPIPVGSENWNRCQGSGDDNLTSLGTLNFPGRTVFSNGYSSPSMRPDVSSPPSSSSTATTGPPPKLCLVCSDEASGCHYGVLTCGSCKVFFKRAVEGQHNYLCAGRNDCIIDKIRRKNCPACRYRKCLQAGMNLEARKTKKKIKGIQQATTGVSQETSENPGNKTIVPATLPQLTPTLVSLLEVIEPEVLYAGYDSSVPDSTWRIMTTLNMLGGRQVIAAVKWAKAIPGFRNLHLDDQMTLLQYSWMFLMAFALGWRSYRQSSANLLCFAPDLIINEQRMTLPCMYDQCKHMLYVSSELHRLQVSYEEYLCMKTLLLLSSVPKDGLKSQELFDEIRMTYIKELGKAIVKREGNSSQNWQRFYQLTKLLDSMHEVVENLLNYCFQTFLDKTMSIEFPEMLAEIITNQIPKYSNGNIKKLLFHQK
Sequence of Alpha-galactosidase A (Homo sapiens) (P06280 whole entry, looked up): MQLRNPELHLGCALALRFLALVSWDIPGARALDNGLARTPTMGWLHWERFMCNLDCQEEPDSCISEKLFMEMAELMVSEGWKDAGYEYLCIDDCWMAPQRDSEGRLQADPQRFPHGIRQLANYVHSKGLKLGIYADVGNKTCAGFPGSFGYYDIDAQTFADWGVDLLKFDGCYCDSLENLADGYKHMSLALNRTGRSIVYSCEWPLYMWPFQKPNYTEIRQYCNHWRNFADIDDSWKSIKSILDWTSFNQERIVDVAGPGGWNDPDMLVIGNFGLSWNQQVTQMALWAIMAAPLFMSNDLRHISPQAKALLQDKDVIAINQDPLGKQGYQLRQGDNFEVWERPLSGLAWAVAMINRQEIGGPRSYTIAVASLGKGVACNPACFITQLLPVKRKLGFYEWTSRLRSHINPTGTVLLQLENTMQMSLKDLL
Sequence of 3',5'-cyclic-AMP phosphodiesterase 4B (Homo sapiens) (Q07343 whole entry, looked up): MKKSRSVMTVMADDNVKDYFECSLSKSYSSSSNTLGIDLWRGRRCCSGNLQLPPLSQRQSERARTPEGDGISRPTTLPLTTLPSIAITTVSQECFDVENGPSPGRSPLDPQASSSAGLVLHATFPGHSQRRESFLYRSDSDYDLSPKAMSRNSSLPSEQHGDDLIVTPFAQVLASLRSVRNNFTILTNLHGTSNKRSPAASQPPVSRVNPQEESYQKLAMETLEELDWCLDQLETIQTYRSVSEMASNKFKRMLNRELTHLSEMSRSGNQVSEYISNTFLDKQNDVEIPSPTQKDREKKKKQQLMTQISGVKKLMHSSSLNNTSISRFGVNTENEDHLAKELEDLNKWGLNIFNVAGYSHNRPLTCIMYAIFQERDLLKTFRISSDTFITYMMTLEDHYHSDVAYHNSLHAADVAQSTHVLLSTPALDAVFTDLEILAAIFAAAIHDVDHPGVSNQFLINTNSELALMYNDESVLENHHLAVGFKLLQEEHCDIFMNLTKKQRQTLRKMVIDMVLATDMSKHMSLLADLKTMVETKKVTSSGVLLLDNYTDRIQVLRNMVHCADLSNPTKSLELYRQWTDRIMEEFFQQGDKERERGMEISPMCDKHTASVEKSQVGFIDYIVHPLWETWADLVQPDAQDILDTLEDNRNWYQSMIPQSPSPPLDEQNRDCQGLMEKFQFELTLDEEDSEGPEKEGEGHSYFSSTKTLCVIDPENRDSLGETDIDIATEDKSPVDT
Sequence of Pyruvate kinase (Leishmania mexicana) (Q27686 2-499 E452W): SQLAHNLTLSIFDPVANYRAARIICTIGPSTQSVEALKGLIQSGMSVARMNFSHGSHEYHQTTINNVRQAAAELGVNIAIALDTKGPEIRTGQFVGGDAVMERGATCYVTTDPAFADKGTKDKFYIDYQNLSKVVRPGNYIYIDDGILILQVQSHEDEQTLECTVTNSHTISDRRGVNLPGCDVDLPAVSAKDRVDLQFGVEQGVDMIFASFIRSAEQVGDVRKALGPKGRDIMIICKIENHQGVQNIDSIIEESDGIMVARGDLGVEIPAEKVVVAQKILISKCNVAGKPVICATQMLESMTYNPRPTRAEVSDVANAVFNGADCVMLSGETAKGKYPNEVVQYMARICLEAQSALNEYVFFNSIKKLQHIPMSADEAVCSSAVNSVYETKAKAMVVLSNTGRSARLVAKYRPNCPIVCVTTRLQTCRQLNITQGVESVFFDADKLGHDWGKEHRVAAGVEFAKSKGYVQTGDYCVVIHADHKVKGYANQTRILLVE
Sequence of Cytochrome P450 3A4 (Homo sapiens) (P08684 whole entry, looked up): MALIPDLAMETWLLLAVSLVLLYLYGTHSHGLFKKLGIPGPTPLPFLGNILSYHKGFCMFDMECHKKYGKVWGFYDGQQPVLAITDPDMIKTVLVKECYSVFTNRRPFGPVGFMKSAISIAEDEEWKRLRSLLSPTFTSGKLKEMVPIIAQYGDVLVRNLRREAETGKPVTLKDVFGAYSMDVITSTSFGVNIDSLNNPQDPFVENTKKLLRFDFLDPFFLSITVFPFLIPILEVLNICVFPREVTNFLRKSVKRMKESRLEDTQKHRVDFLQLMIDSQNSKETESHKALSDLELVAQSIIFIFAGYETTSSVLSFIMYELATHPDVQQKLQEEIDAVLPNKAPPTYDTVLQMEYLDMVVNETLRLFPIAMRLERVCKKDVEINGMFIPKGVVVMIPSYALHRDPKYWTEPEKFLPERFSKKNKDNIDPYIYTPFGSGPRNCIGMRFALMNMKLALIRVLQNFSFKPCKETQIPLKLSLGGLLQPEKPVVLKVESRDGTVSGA

On to `CCCCCCCCCCCCCCCCCCOC[C@@H](COP(=O)([O-])OCC[N+](C)(C)C)OC`, for which the activity change, negative = inhibition in experiment [1] is 29% [at 38 µM]. Further, the Potency entry in [2], in experiment [6], in [7], in experiment [9] and in [10] was “inactive” in each case. The activity, negative = inhibition in experiment [3] is 4.35% [at 38 µM]. Moreover, the Potency in experiment [4] and in experiment [5] was > 46 µM throughout. Besides, the call in [8], in experiment [11], in experiment [12] and in experiment [13] was inactive.
With `Cc1cc(-c2cc(C)c(O)c(C(C)(C)C)c2)cc(C(C)(C)C)c1O`, the activity change, negative = inhibition in experiment [1] is -0.717% [at 7.69 µM]; in experiment [6] it was -3.71% [at 11.4 µM]. Further, the Potency is 0.631 µM (active) in experiment [2], > 46 µM in experiment [4] and > 9.22 µM in experiment [5]. Besides, the activity, negative = inhibition in experiment [3] was 14.1% [at 7.69 µM]. The Potency entry in experiment [7] is “inactive”. For the same compound, the activation in experiment [14] was -9.94%.
For `CO[C@H]1C=CO[C@@]2(C)Oc3c(C)c(O)c4c(O)c(c(C=NN5CCN(C)CC5)c(O)c4c3C2=O)NC(=O)C(C)=CC=C[C@H](C)[C@H](O)[C@@H](C)[C@@H](O)[C@@H](C)[C@H](OC(C)=O)[C@@H]1C`, the figures for the activity change, negative = inhibition in experiment [1] and in experiment [15] were -3.11% and 18.4%, respectively. Besides, the activity, negative = inhibition in experiment [3] is 1.14%.
Turning to `CCC(NC(=O)Nn1cnnc1)(C(F)(F)F)C(F)(F)F`, the activity change, negative = inhibition in [1] was 21.2%; in experiment [15], -0.332%. Further, the activity, negative = inhibition in experiment [3] is 5.97%. The Potency in experiment [4] was > 20.6 µM.
As for `COc1cc(N2CCCC2)c(OC)cc1/C=c1/sc2nc3ccccc3n2c1=O`, the activity change, negative = inhibition is -3.35% in experiment [1] and -23% in experiment [15]. In addition, in experiment [3], the activity, negative = inhibition was -0.381%.
Take `COC(=O)c1ccc(-c2sc3nc(N4CCOCC4)c4c(c3c2N)CC(C)(C)OC4)o1`: the activity change, negative = inhibition in experiment [1] is -12.7%; in [15], -1.53%. For the same compound, in experiment [3], the activity, negative = inhibition is 5.68%.
`CC1CCN(CC[C@@H]2CCCN2S(=O)(=O)c2cccc(O)c2)CC1`: the activity change, negative = inhibition in experiment [1] was 2.33% [at 38 µM]. Also, the Potency result in [2], in [7], in [16], in experiment [9] and in [10] was “inactive” each time. The activity, negative = inhibition in experiment [3] is -6.42% [at 38 µM]. The Potency in experiment [4] was > 46 µM; in [5] it was > 46 µM; in experiment [17], 14.1 µM (active); in experiment [18], 14.1 µM (active). Also, the call in experiment [8], in experiment [11], in experiment [12] and in experiment [13] was inactive.
Turning to `COc1cc2nc(N3CC=[N+](C(=O)c4ccco4)CC3)nc(N)c2cc1OC`, the activity change, negative = inhibition in experiment [1] was -19.6% [at 38 µM]. For the same compound, the Potency was 12.6 µM (active) in experiment [2], > 46 µM in experiment [4] and > 46 µM in experiment [5]. In addition, the Potency result in [6], in [19] and in [10] was “inactive” throughout. The call in experiment [8], in [11], in experiment [12] and in experiment [13] was inactive.
